Jurkat NFkB inh: lowers PMA/ionomycin-induced NF-kB signal in Jurkat cells; 330,000 compounds, 0.53% hits; inhibition, % at 4 µM; PMA/ionomycin-induced NF-kB luciferase reporter, luminescence; in the data active = inhibition above about 50%
aSyn 5UTR inh: MLPCN primary screen, SNCA 5' untranslated region. alpha-synuclein 5'UTR reporter, inhibitor activity. inhibition, % (tested at 7.5 µM). 300,000 compounds, 0.82% hits. AID 1813; in the data active = inhibition above about 60%;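 note: H4 neuroglioblastoma cells stably carrying SNCA 5'UTR luciferase fusion; 0% = DMSO wells and 100% = positive control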
ANO1 block: mouse TMEM16A channel inhibition, primary screen; Q8BHY3; HEK293 TMEM16A/YFP iodide influx fluorescence, ionomycin; normalized B-score (activity score, 25-100; higher = stronger inhibition) at 10 µM; 310,000 compounds, 1.2% hits; AID 588511;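 active = ratio plate-corrected score three or more library SD toward inhibition, starting fluorescence score within five deviations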;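 note: score derived from kinetic fluorescence span divided by baseline fluorescence per well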
Target sequence (Q8BHY3 whole entry, looked up): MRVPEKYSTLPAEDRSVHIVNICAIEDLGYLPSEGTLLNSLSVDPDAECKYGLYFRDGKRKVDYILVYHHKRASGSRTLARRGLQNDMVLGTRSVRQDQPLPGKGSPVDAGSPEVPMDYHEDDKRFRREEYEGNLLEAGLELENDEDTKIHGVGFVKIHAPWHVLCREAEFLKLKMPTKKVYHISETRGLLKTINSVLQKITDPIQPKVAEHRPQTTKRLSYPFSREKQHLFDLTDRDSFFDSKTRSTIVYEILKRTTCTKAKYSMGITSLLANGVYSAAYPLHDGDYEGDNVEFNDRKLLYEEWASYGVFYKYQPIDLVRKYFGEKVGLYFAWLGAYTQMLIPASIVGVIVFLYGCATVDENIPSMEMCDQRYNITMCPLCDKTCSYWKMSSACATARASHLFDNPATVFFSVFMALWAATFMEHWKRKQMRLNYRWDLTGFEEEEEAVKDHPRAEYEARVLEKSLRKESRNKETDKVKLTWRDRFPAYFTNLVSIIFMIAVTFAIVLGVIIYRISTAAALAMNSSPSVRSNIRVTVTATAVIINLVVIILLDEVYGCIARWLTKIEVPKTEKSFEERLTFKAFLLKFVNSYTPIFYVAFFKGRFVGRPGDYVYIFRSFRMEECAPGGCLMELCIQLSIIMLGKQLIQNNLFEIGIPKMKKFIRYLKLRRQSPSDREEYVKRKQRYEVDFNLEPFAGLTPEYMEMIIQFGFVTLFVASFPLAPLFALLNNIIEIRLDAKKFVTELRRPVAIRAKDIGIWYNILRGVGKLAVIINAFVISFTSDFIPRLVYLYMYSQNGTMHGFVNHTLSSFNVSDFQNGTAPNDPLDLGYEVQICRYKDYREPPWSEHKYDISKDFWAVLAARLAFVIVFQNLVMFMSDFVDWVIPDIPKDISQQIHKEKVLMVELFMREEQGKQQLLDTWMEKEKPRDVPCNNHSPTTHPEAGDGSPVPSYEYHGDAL
KLF5 inh: suppresses KLF5 promoter-driven expression; AID 1700; inhibition, % at 5 µM; 290,000 compounds, 0.23% hits; DLD-1 KLF5 promoter-luciferase reporter, luminescence;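 active = inhibition above a per-plate limit of that plate's mean compound inhibition plus 3 SD, cut at about 60% in these data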;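 note: 0% = DMSO wells and 100% = LY294002 at 200 µM; higher means less KLF5 promoter-driven luciferase light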
ANO1 activ: activators or potentiators of mouse TMEM16A chloride channel | HEK293 TMEM16A/YFP-H148Q/I152L, iodide quench fluorescence; active compounds read low | B-score at 10 µM | 340,000 compounds, 0.3% hits | AID 623877;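 active = fluorescence-ratio B-score plate-corrected deviation score at least 3 library SD below zero, with starting fluorescence score within 5 deviations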;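 note: channel opened by trigger with iodide after compound preincubation; score built on the fluorescence ratio of max minus min over baseline; more negative score means more quench and so TMEM16A activation or potentiation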
697 NFkB inh: lowers PMA/ionomycin-induced NF-kB signal in 697 B cells; 697 B-cell NF-kB luciferase reporter, 16 h; inhibition, % at 4 µM; 330,000 compounds, 0.33% hits; AID 435022; in the data active = inhibition above about 35%
Starred values were filed as active, the others as inactive; i = inactive; u = inconclusive; x = not tested or not shown. Only some compounds are listed: those with a hit (about 2.5% of all), similar ones and a draw of the others.

SMILES | Jurkat NFkB inh | aSyn 5UTR inh | ANO1 block | KLF5 inh | ANO1 activ | 697 NFkB inh
C=CC[n+]1c(-c2ccc(Cl)cc2Cl)csc1Nc1ccc(NC(C)=O)cc1 | 3 | 94* | i | 11 | i | -71
CCOc1ccccc1C1CC(=O)NC2=C1C(=O)CCC2 (stereo unspecified) | 47 | -46 | i | 23 | i | -22
CN(C)c1ccc(N2C(=NC(=O)CCC3CCCC3)SC3CS(=O)(=O)CC32)cc1 (stereo unspecified) | 11 | 7 | i | -45 | i | -9
CCN(CC)S(=O)(=O)c1cccc(C(=O)N/N=C(\C)c2ccc(O)cc2O)c1 | 25 | 111* | i | 14 | i | 5
COc1ccc(/C(N)=N/OC(=O)CSc2ccc(C)cc2)cc1 | 5 | -34 | 100* | -16 | i | 24
CCC[C@H](CN[C@@H](CNC)[C@H](C)CC)NCCc1cc(C(F)(F)F)cc(C(F)(F)F)c1 | 35 | 124* | i | -21 | i | 20
Cc1ccc(S(=O)(=O)NC(=O)c2ccc(-c3ccc(C)c4ccccc34)o2)cc1 | -3 | -17 | 25* | 0 | i | 3
COc1ccc(CN(C2CCCCC2C)S(=O)(=O)c2ccc(S(=O)(=O)N(C)C)cc2)cc1OC (stereo unspecified) | 7 | 5 | i | -23 | -29* | 9
Cc1nc2cc(-c3ccccc3)nn2c(C)c1CCC(=O)N1CCN(c2ccccn2)CC1 | x | x | x | -19 | x | x
Cc1cc(C)n(-c2nc(Nc3ccccc3C(F)(F)F)nc(-n3nc(C)cc3C)n2)n1 | 10 | 62* | i | 11 | i | 0
CCCCn1nc(C(=O)N(C)C2CCCCC2)c2ccccc2c1=O | -2 | x | x | x | -30* | 5
CC(C)(C)c1cc(CCC(=O)NNC(=S)NC(=O)c2ccccc2)cc(C(C)(C)C)c1O | -1 | 66* | 100* | -16 | -6.1* | -28
Cc1cc(C)c(C)c(S(=O)(=O)Nc2ccc3cn[nH]c3c2)c1C | 12 | x | x | x | i | -29
COc1ccc(C2=NN(C(=O)COc3ncnc4ccccc34)C(c3ccco3)C2)cc1 (stereo unspecified) | 5 | 64* | i | -2 | i | 0
O=C(NCc1cccnc1)C1CCN(S(=O)(=O)c2cc(Cl)ccc2Cl)CC1 | 3 | -5 | i | 3 | i | -5
COc1cccc(CNn2cnnc2)c1OCc1ccc(F)cc1 | 1 | 6 | 100* | 2 | i | 12
CN(CCc1cnn(C)c1)Cc1cn[nH]c1-c1ccc(-c2ccccc2)cc1 | -18 | -84 | i | -29 | -5.6* | -20
COc1cc(SC#N)ccc1N=Cc1c(C)[nH]n(-c2ccc(C)c(C)c2)c1=O | -5 | 8 | i | -6 | -13* | 10
Cc1cc(S(=O)(=O)Nc2ccc3c(c2)n(C)c(=O)n3C)ccc1F | 8 | -27 | 100* | 3 | i | 4
O=C1c2ccccc2[C@@H]2C[C@@H](O)[C@H](Nc3ccccc3-c3ccccc3)CCN12 | x | x | x | x | i | 10
O=C1C=C(c2cccs2)C[C@H](c2ccccc2)[C@H]1n1nnc([N+](=O)[O-])n1 | -10 | 71* | i | 5 | i | 20
CC(C)(C)OC(=O)C[C@H]1C/C=C\C[C@H](CC(=O)N(CCO)Cc2ccccc2)C(=O)N2CCC[C@H]2COC1=O | -1 | x | x | x | i | 7
CCOC(=O)N1CCN(C(=O)c2ccc3c(c2)N(Cc2cccc(Cl)c2)C(=O)c2ccccc2S3=O)CC1 (stereo unspecified) | 12 | 29 | i | -27 | i | -13
Cc1ccc(S(=O)(=O)Nc2c(C)nc3nc(C)[nH]n3c2=O)c(C)c1 | 12 | -6 | i | -21 | i | 13
COc1ccccc1C(CNC(=O)c1cccc(NS(=O)(=O)c2ccc(C)c(F)c2)c1)N1CCCC1 (stereo unspecified) | 9 | 12 | i | x | i | 3
SMILES | Jurkat NFkB inh | aSyn 5UTR inh | ANO1 block | KLF5 inh | ANO1 activ | 697 NFkB inh
CCOc1cc(CNCCO)cc(Br)c1OCc1ccc(Cl)cc1Cl | 28 | 4 | 100* | -13 | i | 8
NCCOc1ccc(C2CCCCC2)cc1 | -21 | 71* | i | -5 | i | -5
NNC(=O)c1ccc(CSc2nc3ccccc3s2)cc1 | -53 | -42 | i | -21 | i | -19
C=C(C)C(=O)N1CCN(C(=O)C(=C)C)c2ccccc21 | x | x | x | x | i | x
Cc1ccc2c(c1)Oc1ccc([N+](=O)[O-])cc1C(=O)N2 | -4 | -5 | i | 8 | i | 7
CC(=NNC(=O)COc1cccc(C)c1)c1cccnc1 | 15 | x | x | x | i | 8
O=C(Nc1ccc(OCc2ccccc2Cl)cc1)c1cccnc1 | 8 | 90* | i | -1 | i | -2
Cc1ccc(S(=O)(=O)N2CCCN(C(=O)c3ccc(-n4nccc4C)cc3)CC2)cc1 | -1 | x | x | x | i | 9
CSc1nc2ccc(NS(=O)(=O)c3ccc(Br)s3)cc2s1 | -2 | -28 | 25* | -20 | i | -8
COc1cc(C2CC(=O)c3cnc(N)nc3C2)cc(OC)c1OC (stereo unspecified) | 6 | 16 | i | -17 | i | 3
CC(=O)OCC(=O)[C@H]1CC[C@H]2[C@@H]3CCC4=CC(=O)CC[C@]4(C)[C@H]3CC[C@]12C | 7 | -32 | i | 15 | -5.8* | -7
CC(C)N(Cc1nccn1C)C(=O)c1cc(COc2ccc3ncccc3c2)on1 | 22 | 13 | i | -8 | i | -20
O=C(Nc1ccc(Cl)c(Cl)c1)N1CCSCC1 | -10 | -30 | i | -52 | i | -13
CC12CCC3c4cc(CN5CCOCC5)c(O)cc4CCC3C1CCC2=O (stereo unspecified) | x | x | x | x | i | x
CCCNC(=O)c1ccc2c(=O)c(O)c(-c3ccc(F)cc3)[nH]c2c1 | 5 | 81* | i | x | i | -22
CCCN(CCC)S(=O)(=O)c1ccc2c(c1)CCCN2C(C)=O | 7 | 11 | i | 10 | i | 27
COc1ccc(C(=O)NC(=O)Nc2cc(C)ccn2)cc1 | 13 | 72* | i | -156 | i | -51
CCN(CC)S(=O)(=O)c1cc([N+](=O)[O-])ccc1NNC(=O)Nc1ccc(Cl)c(Cl)c1 | 1 | u | 25* | 7 | i | -13
O=C(NCC1CC1)Nc1cccs1 | -34 | -5 | i | -8 | i | -14
CCOc1ccc(NC(=O)COC(=O)c2ncc(Cl)c(Cl)c2Cl)cc1 | 1 | -7 | i | 0 | i | -9
O=[N+]([O-])c1cccc(NC(=S)NCCc2ccccc2)c1 | -16 | -7 | 100* | -33 | i | -42
CCN1CCCC1Cn1cnc2c([nH]c3cccc(Cl)c32)c1=O (stereo unspecified) | -26 | -18 | i | -17 | -10* | -28

Assay outcomes: PubChem, several laboratories
